High-throughput results (PubChem)
In the library only some 1.3% were active in any assay of this set; here they are far more common.
TcdB GH inh: inhibitors of Clostridioides difficile toxin B glycohydrolase. P18177. TcdB glycohydrolase enzymatic assay, plate reader. inhibition, % at 9.99 µM. actives 0.24% (n = 350,000); in the data active = inhibition above about 10%
SARS 3CLpro inh-1: SARS-CoV 3CLpro protease inhibition | P0C6X7 | recombinant SARS-CoV 3CLpro, quenched FRET peptide cleavage | inhibition, % at 6 µM | actives 0.14% (n = 290,000); in the data active = inhibition above about 12%
CCHF vOTU inh-1: blocks the CCHF virus ovarian tumor domain protease; AID 651958; inhibition, % at 11.5 µM; actives 0.55% (n = 370,000); CCHFV vOTU protease, Pep-AMC fluorescence; note: 0% = vehicle wells with enzyme and 100% = no enzyme wells
DUSP3 inh: blocks human VHR1 dual specificity phosphatase | inhibition, % at 13.3 µM | P51452 | recombinant VHR phosphatase, pNPP absorbance | actives 0.52% (n = 290,000); in the data active = inhibition above about 50%
SSB-PriA inh: K. pneumoniae PriA-SSBct interaction inhibition. actives 0.6% (n = 430,000). inhibition, % at 33 µM. AlphaScreen SSBct-PriA binding, biotinylated peptide. AID 1272365; in the data active = inhibition mostly above about 37%, no sharp cut-off; inactive = mostly below about 20%;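 note: plate controls were negative control peptide for no effect and reference peptide for full effect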
Vc quorum ag-1: quorum light induction in luxS cqsA deficient V. cholerae. AID 588436. actives 0.16% (n = 350,000). activation, % at 18.7 µM. V. cholerae BH1578 lux reporter, luminescence, 6 h; in the data active = activation mostly above about 9.7%, no sharp cut-off
SARS 3CLpro inh-2: SARS 3CLpro inhibition, confirmation assay. shares compounds with SARS 3CLpro inh-1. QFRET protease activity assay. inhibition, % at 6 µM. actives 36% (n = 380); in the data active = inhibition above about 13%
Vc quorum ag-2: inducers of V. cholerae quorum light production without autoinducers; shares compounds with Vc quorum ag-1; activation, % at 50 µM; V. cholerae BH1578 lux reporter, luminescence, 6 h; 620 tested, under 10 active; call rule not given here
CCHF vOTU inh-2: CCHFV vOTU protease inhibition, confirmation. shares compounds with CCHF vOTU inh-1. Recombinant CCHFV vOTU, Pep-AMC fluorescence. inhibition, % at 11.5 µM. actives 17% (n = 1,900). AID 686976
Starred values were filed as active, the others as inactive; i = inactive; x = no result given; + = active, no number. Cut-off read from the data, not from the text of the source, unless noted: active = inhibition above about 30%; inactive = the rest.

SMILES	TcdB GH inh	SARS 3CLpro inh-1	CCHF vOTU inh-1	DUSP3 inh	SSB-PriA inh	Vc quorum ag-1	Vc quorum ag-2	others
COc1ccccc1NC(=O)Cc1ccc(-c2ccccc2)cc1	3	6	-5	-2	-23	+	i
Cc1ccc2c(c1)c1c(n2CC(O)CN2CCCCCC2)CCCC1 (stereo unspecified)	0	20*	35*	-10	7	i	x	SARS 3CLpro inh-2=0;CCHF vOTU inh-2=-1
CCSc1nnc(NC(=O)c2ccc3ccccc3n2)s1	x	-2	-2	-16	-13	25	0
CNC(=O)c1c(NC(=O)C2=COCCO2)sc2c1CCC2	x	x	x	x	2	x	x
CCCCn1nnnc1NCc1ccc(N(CC)CC)cc1	x	3	16	21	-22	366*	i
COC(=O)c1ccccc1NC(=O)Cn1cc2c(n1)CCC(C)C2 (stereo unspecified)	-5	-1	5	3	-18	30*	28
COc1ccc(OC)c(C=NNc2nncn2N=Cc2cc(OC)ccc2OC)c1	x	x	x	x	10	x	x
CC(=O)c1sc(Nc2ccccc2)nc1C	1	x	5	x	x	x	x
CCOC(=O)CSc1nc(N)c(C#N)c(-c2cccs2)c1C#N	x	1	2	24	-16	44*	0
N#C/C(=C\Nc1ccc2c(c1)OCCO2)c1nc(-c2ccccc2)cs1	0	3	1	-7	3	0	x
CC(C)CC(=O)Nc1ccccc1N1CCN(C(=O)c2ccccc2)CC1	x	-7	6	3	-1	34*	0
NS(=O)(=O)c1ccc(NC(=O)NC2CCCCC2)cc1	x	-5	7	11	2	32*	18
O=C(CSc1ncnc2sc3c(c12)CCC3)Nc1nsc(-c2ccc(Cl)cc2)n1	x	x	x	x	-4	x	x
Cc1nc(Nc2ccncc2)c2oc3ccccc3c2n1	0	1	10	33	3	-1	x
Cc1ccc(C)c(NC(=O)c2cc(=O)c3ccccc3o2)c1	x	-1	-10	-3	-14	i	x
COc1ccc(OC)c(C2CC(c3ccccc3)=NN2C(=S)Nc2ccccc2)c1 (stereo unspecified)	1	-3	-7	13	1	-1	x
Cc1ccc(Oc2ccc(S(=O)(=O)N3CCOCC3)cc2C(N)=O)c(-n2nc3ccccc3n2)c1	x	1	-3	-10	-4	25*	1
COC(=O)c1sccc1S(=O)(=O)N1Cc2cncnc2C1	x	x	x	x	-13	x	x
CCc1nnc(NS(=O)(=O)c2ccc(NS(=O)(=O)c3ccccc3[N+](=O)[O-])cc2)s1	-4	-1	-3	-7	-8	-1	x
NNC(=O)CN1C(c2ccccc2)=Nc2ccc(Br)cc2C1c1ccccc1 (stereo unspecified)	2	13*	3	24	0	0	x	SARS 3CLpro inh-2=-3
COc1ccc(-c2nnn(CC#N)n2)cc1OC	x	0	5	-2	-26	i	x
CCN(CC)c1ccc(/C=N/NC(=O)c2nnn(-c3nonc3N)c2C(C)C)c(O)c1	0	14*	31*	2	x	i	x	SARS 3CLpro inh-2=3;CCHF vOTU inh-2=-20
CCCCOc1ccc(Nc2cc(Cl)ccc2C(=O)O)cn1	-1	8	37*	20	2	0	x	SARS 3CLpro inh-2=7;CCHF vOTU inh-2=-4
COc1ccc(NC(=O)CSc2ccc(-c3ccccn3)nn2)cc1	x	x	x	x	42	x	x
CC1(C)CC(=O)C2=C(C1)NC(SCC(=O)N1CCOCC1)=C(C#N)C2c1ccco1 (stereo unspecified)	x	x	x	x	-14	x	x
SMILES	TcdB GH inh	SARS 3CLpro inh-1	CCHF vOTU inh-1	DUSP3 inh	SSB-PriA inh	Vc quorum ag-1	Vc quorum ag-2	others
O=C(c1c[nH]c2ccccc12)N1CC(N2C(=O)CCC2=O)C1	x	x	x	x	-2	x	x
Cc1cc(C(=O)c2ccccc2)c(NC(=O)CCl)s1	x	76*	32*	-10	4	0	x	SARS 3CLpro inh-2=81*;CCHF vOTU inh-2=-1
CCC(=O)Nc1nnc(SCC(=O)Nc2ccc3c(c2)OCCO3)s1	-1	-5	2	-13	-6	i	x
COc1cc2c(cc1OC)C(c1cc(Br)ccc1F)N(C(=O)CCl)CC2 (stereo unspecified)	1	22*	-15	7	-3	-1	x	SARS 3CLpro inh-2=34*
O=C(c1cccc(S(=O)(=O)N2CCc3ccccc32)c1)N1CCOCC1	2	x	9	x	-8	288*	0
CCc1ccc(N2C(=O)C3N=NN(c4ccc(Br)c(C)c4)C3C2=O)cc1 (stereo unspecified)	x	x	x	x	-31	x	x
CC(=O)c1ccc(S(=O)(=O)NCCNC(=O)c2ccc(NC(=O)C(C)C)cc2)cc1	x	x	x	x	-22	x	x
NS(=O)(=O)c1ccc(Nc2ccc([N+](=O)[O-])c3nonc23)cc1	2	15*	31*	11	6	0	x	SARS 3CLpro inh-2=6;CCHF vOTU inh-2=17
O=c1cc(CSc2ccccn2)c2ccccc2[nH]1	x	-4	5	-5	-6	27*	1
Nc1c(N2CCOCC2)cc(Cl)c2nonc12	x	-7	-2	-1	3	i	x
CC1(C)C2CCC1(CS(=O)(=O)N1CCC(c3ccc4c(c3)OCO4)C1)C(=O)C2 (stereo unspecified)	x	x	x	x	-10	x	x
CCOc1ccc(CCNC(=O)COC(=O)Cc2ccc(F)cc2)cc1OCC	-1	x	13	x	-13	14	3
COc1ccc(Cl)cc1C(=O)N1CCN(c2cc(Oc3ccccc3)nc(C)n2)CC1	x	x	x	x	-22	x	x
CC(=O)Nc1ccc(OC(=O)N(C)C)cc1	x	-4	-1	4	4	0	x
COc1cc(NC(=O)C2Nc3cc(F)ccc3S(=O)(=O)N2)cc(OC)c1OC (stereo unspecified)	x	x	x	x	-3	x	x
Cc1cccc(Nc2n[nH]c(=S)s2)c1C	0	1	-2	22	0	i	x
COC1C(OC(=O)c2ccc(C)[nH]2)C(O)C(Oc2ccc3c(O)c(NC(=O)c4ccc(O)c(CC=C(C)C)c4)c(=O)oc3c2Cl)OC1(C)C (stereo unspecified)	1	13*	38*	28	18	0	x	SARS 3CLpro inh-2=11;CCHF vOTU inh-2=16
CCC(C)Cn1c(S(=O)(=O)O)nc2ccccc21 (stereo unspecified)	x	4	-14	-5	-8	24	0
CCOC(=O)N1CCC(NC(=O)C2CCN(C(=O)N3CC(C)Oc4ccc(C)cc43)CC2)CC1 (stereo unspecified)	x	1	-6	4	-10	7.6*	1
Cc1ccc(S(=O)(=O)/N=C2\C=C(Nc3cccc(C(=O)O)c3)C(=O)c3ccccc32)cc1	2	14*	105*	15	x	0	x	SARS 3CLpro inh-2=8;CCHF vOTU inh-2=99*
CC1CCCN(C(=O)c2ccc3c(=O)n(Cc4ccc5c(c4)OCO5)c(=S)[nH]c3c2)C1 (stereo unspecified)	x	-5	-4	18	-10	2	4
